# Assay outcomes (PubChem)
# A selection: hits, their analogues and other compounds. The true share with any hit is near 7.5%.
# SMN2 splice up: qHTS Assay for Enhancers of SMN2 Splice Variant Expression; Potency, µM (titrated, usually from 46.1 µM), inactives show at the highest dose activity change, positive = activation, actives largely listed as activators; HEK293 SMN2-luciferase splicing reporter, luminescence, 30-36 h; 2.8% of 210,000 active; note: % of control where 0% means no effect; nearly all actives have a fitted effect of over 55% in size
#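 HEK293 cells carry an SMN2 […]–luciferase reporter in which exon 7 inclusion puts luciferase in frame. Cells were plated 10-12 h before compound addition, then incubated 30-36 h at 37C. ONE-Glo luminescence was read; sodium butyrate at 4.5 mM final served as control.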
# Rab9 prom act: qHTS Assay for Rab9 Promoter Activators; Huh7 Rab9 promoter-luciferase reporter, luminescence, 24 h; Potency, µM (doses to about 9.22 µM), for inactives: at the top dose activation, negative = inhibition, actives largely listed as activators; AID 485297, 2010; 2.8% of 320,000 active; note: % of control where 0% means no effect; nearly all actives have a fitted effect of over 60% in size
#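 Luminescence from Amplite-detected luciferase (10 minutes, ambient) reports Rab9 promoter activation. Before that, stable Rab9-luciferase Huh7 cells (1500/well, reduced-serum OP-MEM I plus 10% FBS) were exposed to compound for 24 hours at 37C.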
# FLuc modulator: qHTS profiling assay for firefly luciferase inhibitor/activator using purifed enzyme and Km concentrations of substrates (counterscreen for miR-21 project); Luciferin 4-monooxygenase (Photinus pyralis), P08659; purified FLuc, Km substrates, luminescence inhibition; Potency, µM (top dose mostly 57.5 µM), for inactives: top-dose activity change, negative = inhibition, hits mostly inhibitors; 6.9% of 360,000 active;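 note: plate controls were vehicle for no effect and reference inhibitor for full effect; nearly all actives have a fitted effect of over 55% in size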
# Target sequence (P08659 whole entry, looked up): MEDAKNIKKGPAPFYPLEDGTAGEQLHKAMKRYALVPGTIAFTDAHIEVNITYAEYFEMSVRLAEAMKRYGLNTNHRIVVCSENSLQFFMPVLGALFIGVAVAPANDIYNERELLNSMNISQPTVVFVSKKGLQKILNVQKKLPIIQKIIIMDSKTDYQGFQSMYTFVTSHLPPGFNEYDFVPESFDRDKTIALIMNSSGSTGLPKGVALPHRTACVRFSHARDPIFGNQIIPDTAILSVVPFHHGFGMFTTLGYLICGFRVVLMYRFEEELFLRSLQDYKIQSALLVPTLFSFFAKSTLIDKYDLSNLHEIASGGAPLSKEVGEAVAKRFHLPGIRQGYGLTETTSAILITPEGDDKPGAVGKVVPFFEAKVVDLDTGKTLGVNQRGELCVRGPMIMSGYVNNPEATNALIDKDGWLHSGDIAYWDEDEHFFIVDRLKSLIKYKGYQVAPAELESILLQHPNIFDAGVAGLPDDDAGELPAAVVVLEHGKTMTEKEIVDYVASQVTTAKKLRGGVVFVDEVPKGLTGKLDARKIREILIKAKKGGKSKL
#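 Purified P. pyralis luciferase (10nM final) with 10uM D-luciferin and 10uM ATP (Km levels) in 50mM Tris acetate pH 7.5, 10mM Mg acetate, 0.01% Tween-20, 0.05% BSA; qHTS 6-point titration, ~60 µM downward; luminescence read.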
# ELG1 genotox: qHTS screen for small molecules that induce genotoxicity in human embryonic kidney (HEK293T) cells expressing luciferase-tagged ELG1; HEK293T ELG1-luciferase reporter, luminescence, 16 h; Potency, µM (series often up to 46 µM), without a hit: at the top dose activity change, positive = activation, actives largely listed as activators; 1.3% of 330,000 active; AID 504466, 2011; note: % of control where 0% means no effect; nearly all actives have a fitted effect of over 60% in size
#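 Genotoxic stress is detected as increased luminescence from luciferase-tagged ELG1 in HEK293T cells, measured with ONE-Glo after a 16 hr treatment at 37 °C.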
# NPC1 prom act: qHTS Assay for NPC1 Promoter Activators; Huh7 NPC1 promoter luciferase reporter, 24 h; Potency, µM (series often up to 9.22 µM), for inactives: at the top dose activation, actives largely listed as activators; 2.4% of 320,000 active; note: % of control where 0% means no effect; nearly all actives have a fitted effect of over 60% in size
#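 Luminescence read-out of NPC1 promoter-driven luciferase in stably transfected Huh7 cells; compounds delivered in DMSO and left 24 h at 37C, 5% CO2, qHTS titration format.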
# * marks the source's active call; other numbers are inactive results; ? = inconclusive; . = no result shown. Calls come from the whole dose curve; as a rule, active = well fitted curve in the direction sought with a large enough effect; inconclusive = small, poorly fitted or top-dose-only effect, or another doubt; inactive = no such curve, though single readings can be large; an effect the other way counts as inactive or inconclusive. Potency is the fitted concentration of half-maximal effect.
SMILES,SMN2 splice up,Rab9 prom act,FLuc modulator,ELG1 genotox,NPC1 prom act
CC(C)c1ccc(NC(=O)N2c3ccccc3Sc3ccccc32)cc1,2.3%,.,6.8%,.,.
COc1ccc(CCNC(=O)c2nn(C)cc2Cl)cc1,11.2µM*,19.4%,?,?,20.3%
Cc1ccc(C(=O)Cc2cc3ccccc3oc2=O)c(C)c1,.,0.794µM*,3.01µM*,?,1.41µM*
COc1ccc2oc(=N)c(C(=O)Nc3ccccc3Cl)cc2c1,.,2.51µM*,0.536µM*,?,3.55µM*
CC(C)(C)NC(=O)C(c1cccs1)N(C(=O)C(=O)NC1CCCC1)c1ccccc1F (configuration not stated),.,-9.3%,2.6%,0.2%,1.2%
NC(=O)c1ccsc1NC(=O)CCc1ccccc1,.,?,?,19.5%,?
O=C(Nc1cccc(Cl)c1)Nc1nccs1,-8.7%,?,19µM*,-0.9%,?
CN(C)c1ccc(N=Cc2nc(-c3ccccc3)oc2O)cc1,-2.6%,28.7%,?,10.3%,?
Clc1ccc(CSc2ccc(-c3ccccn3)nn2)cc1,-42.1%,?,?,23.1µM*,?
O=C(N/N=C/c1ccc([N+](=O)[O-])cc1)c1[nH]ncc1Br,11.2µM*,1µM*,?,?,2µM*
COCc1cc(=O)n2[nH]c(C)cc2n1,-18.5%,-10.0%,8.7%,-0.6%,-6.4%
O=C(Nc1cccc(C(F)(F)F)c1)c1cccnc1,-10.1%,.,0.0%,.,.
COc1cccc(C2C(=O)c3ccccc3C2=O)c1,.,5.1%,26.9µM*,2.2%,-7.5%
CS(=O)(=O)N1CCC(C(=O)Nc2cccc(Cl)c2)CC1,.,-11.3%,3.0%,-0.8%,-6.3%
COc1cccc(NC(=S)N/N=C2/CCCCc3ccccc32)c1,28.2µM*,24.1%,13.5µM*,14.2%,10.4%
O=C(N/N=C/c1ccc(O)cc1)c1cc(C23CC4CC(CC(C4)C2)C3)[nH]n1,.,10.4%,13.5µM*,4.1%,-2.1%
CCCCN(C(=S)Nc1ccc(F)cc1)c1c(N)n(CCC)c(=O)[nH]c1=O,2.3%,-2.9%,-1.2%,2.7%,-2.6%
CCN(C(=O)c1ccnc(C(C)(C)C)c1)c1ccccc1,-3.2%,-3.6%,0.5%,-7.7%,0.4%
O=C(CSC(=S)N1CCCCC1)c1ccccc1,0.562µM*,0.316µM*,1.2µM*,0.651µM*,0.501µM*
CCOC(=O)c1c(C)[nH]c(C(=O)N/N=C/c2cc([N+](=O)[O-])ccc2O)c1C,.,16.4%,?,5.6%,-3.4%
O=[N+]([O-])c1ccccc1/C=N/NC1=NS(=O)(=O)c2ccccc21,18.6%,-1.9%,?,-3.1%,-4.8%
CN(CC(=O)Nc1ccc(F)cc1)C(=O)c1cn(-c2ccccc2)nc1-c1cccs1,.,-5.7%,?,-6.5%,0.2%
COc1cccc(/C=C2/C(=O)NN(c3ccc(F)cc3)C2=O)c1,.,3.8%,21.3µM*,6.4%,-0.3%
COc1ccc(Oc2ccc(C(F)(F)F)cc2NC(=O)CC(CC(=O)O)c2ccccc2)cc1 (configuration not stated),.,-1.5%,2.6%,0.0%,-0.2%
CSc1nc2ccc(NC(=O)c3ccccn3)cc2s1,.,0.398µM*,0.426µM*,0.092µM*,0.447µM*
CC(C)(C)NC(=O)CSc1nnc(NC(=O)c2ccccc2Cl)s1,15.1%,10.7%,16.9µM*,7.2%,9.8%
COc1ccc(-c2cc(CCCC(=O)NCCc3ccc(OC)cc3OC)no2)cc1,-20.2%,-2.9%,?,-8.3%,-2.3%
COc1ccc(-c2c(NC(=O)c3ccco3)n(-c3ccc(C)cc3)nc(C)c2=O)cc1,.,-2.4%,-0.8%,1.5%,-4.1%
O=C(CSc1cn(CCNC(=O)c2ccccc2F)c2ccccc12)Nc1ccc(F)cc1,-8.7%,.,-17.9%,.,.
O=C1c2ccccc2NC(c2ccc3c(c2)OCCO3)N1c1ccc2c(c1)OCCO2 (configuration not stated),3.55µM*,1.58µM*,10.7µM*,2.06µM*,1µM*
